Consider 39 compounds from PubChem BioAssay.

A number with no mark means an inactive call. The rule behind the calls is not given here.

The test system of the assay is Aerobactin synthetase IucA (Klebsiella pneumoniae hvKP1). The experiment in a line: IucA enzyme inhibition, primary screen, biochemical, Spectrum library (AID 1346200).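 Note: 100% = wells without compound and 0% = wells lacking enzyme.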 The settings on record: malachite green pyrophosphate, A620, at 8 µM, hits give low values.
Consider `CCCCN(CCCC)CCCOC(=O)c1ccc(N)cc1`, for which the activity remaining is 90%.

With `COC(=O)C[C@@H]1C2(C)C(=O)[C@@H](CC3=C4C=C(OC)O[C@@H](c5ccoc5)[C@]4(C)CCC32)[C@H](O)C1(C)C` (some centres undefined), the activity remaining was 93.6%.

Consider `C=C1C2CC[C@@]3(C)[C@H](c4ccoc4)OC(=O)C[C@]13O[C@H]1CC(=O)C(C)(C)C(CC(=O)OC)C21C` (some centres undefined), for which the activity remaining was 124%.

Take `O=C(Nc1ccccc1)Nc1ccccc1`: the activity remaining is 103%.

Take `O=C(O[C@@H]1Cc2c(O)cc(O)cc2O[C@@H]1c1cc(O)c(O)c(O)c1)c1cc(O)c(O)c(O)c1`: the activity remaining is 113%.

Take `CCn1cc(C(=O)O)c(=O)c2cc(F)c(N3CCN(C)CC3)cc21`: the activity remaining was 109%.

`CN1CCN(CCC=C2c3ccccc3Sc3ccc(S(=O)(=O)N(C)C)cc32)CC1`: the activity remaining was 116%.

As to `CC(C)c1cccc(O)c(=O)c1`, the activity remaining was 123%.

As to `CCCCCCCCCc1ccc(OCCOCCOCCOCCOCCOCCOCCOCCOCCO)cc1`, the activity remaining is 109%.

Turning to `COc1cc(/C=C/C(=O)O)ccc1O`, the activity remaining was 100%.

Take `COc1ccc(-c2cc(=O)c3c(OC(C)=O)cc(OC(C)=O)cc3o2)cc1`: the activity remaining is 108%.

As for `CCN(CC)C(=O)c1cccc(C)c1`, the activity remaining is 112%.

Regarding `CO[C@@]1(NC(=O)C(C(=O)O)c2ccc(O)cc2)C(=O)N2C(C(=O)O)=C(CSc3nnnn3C)CO[C@@H]21` (some centres undefined), the activity remaining is 102%.

With `CCCCc1nc(Cl)c(CO)n1Cc1ccc(-c2ccccc2-c2nn[nH]n2)cc1`, the activity remaining was 110%.

For `CCOc1ccc(Cc2nccc3cc(OCC)c(OCC)cc23)cc1OCC`, the activity remaining is 109%.

For `Nc1ccc(S(N)(=O)=O)cc1`, the activity remaining is 116%.

On to `C=Cc1c(C)/c2[n-]/c1=C\c1[n-]c(c(CC)c1C)/C=c1\[n-]c3c(c1C)C(=O)C(C(=O)[O-])C=3c1[n-]c(c(C)c1CCC(=O)[O-])\C=2.[Cu].[Na+].[Na+]` (centres undefined), for which the activity remaining is 77.9%.

With `O=c1cc(-c2cccc(O)c2)oc2ccc(O)cc12`, the activity remaining is 101%.

Consider `CC(=O)Oc1ccccc1C(=O)Oc1ccccc1C(=O)O`, for which the activity remaining is 97.5%.

Consider `COC(=O)c1c(C)cc(O)cc1O`, for which the activity remaining was 89.5%.

Take `C/C=C(/C)C(=O)O[C@H]1CC[C@@]2(C)[C@@H]3CC[C@H]4[C@]5(O)C[C@H](O)[C@@]6(O)[C@@H](CN7C[C@@H](C)CC[C@H]7[C@@]6(C)O)[C@]5(O)C[C@@]42OC13O`: the activity remaining is 103%.

For the compound `O=C(O)CC(O)(CC(=O)O)C(=O)O`, the activity remaining is 123%.

Consider `COc1ccc(C(=O)/C=C/c2ccccc2)cc1`, for which the activity remaining is 106%.

`CNCCc1ccccn1`: the activity remaining is 114%.

For the compound `COc1ccc([C@@H](C)C(=O)c2ccc(O)cc2O)cc1`, the activity remaining was 118%.

Turning to `CC(C)c1ccc2c(c1)CCC1[C@](C)(CN)CCC[C@]21C` (some centres undefined), the activity remaining was 111%.

In the case of `CC(=O)OCC[N+](C)(C)C`, the activity remaining was 118%.

As to `COc1cc(C)c(C(=O)Oc2cc(C)c(C(=O)O)c(O)c2C)c(OC)c1C`, the activity remaining is 91.1%.

Take `CO[C@H]1[C@@H](O)[C@@H](C)O[C@H](O[C@H]2CCC3(C)C4CCC5(C)[C@@H](C6=CC(=O)OC6)CC[C@]5(O)[C@@H]4CC[C@]3(O)C2)[C@@H]1O` (some centres undefined): the activity remaining is 113%.

As to `NC(=O)c1cccnc1`, the activity remaining is 109%.

On to `COc1c(C(C)C)oc2cc3oc(=O)ccc3cc12`, for which the activity remaining is 102%.

Regarding `CC(CN(C)C)CN1c2ccccc2Sc2ccccc21` (centres undefined), the activity remaining is 101%.

Turning to `C[C@@H]1[C@H]2[C@H](O[C@@H]3O[C@H](CO)[C@@H](O)[C@H](O)[C@H]3O)OC=C(C(=O)O)[C@H]2C[C@@H]1O`, the activity remaining was 120%.

Regarding `CC(C)/C(O)=C1/C(=O)O[C@@H](c2ccoc2)[C@]2(C)C(O)[C@@H](O)[C@@]34OC5(C)OC67CC(C)(C(O)[C@]6(O)[C@@H](O)[C@]3(O5)C12)[C@H](CC(=O)O)[C@]74C` (some centres undefined), the activity remaining is 92.7%.

As to `O=c1oc2ccccc2cc1O`, the activity remaining is 110%.

As for `COc1cc(C(=O)NCc2ccc(OCCN(C)C)cc2)cc(OC)c1OC`, the activity remaining was 114%.

For `O=C(O)c1ccc(S(=O)(=O)N(Cl)Cl)cc1`, the activity remaining is 113%.

For `O=c1cc[nH]c(=S)[nH]1`, the activity remaining was 97.7%.

For `CCCCCCCCCCCCCCCCOP(=O)([O-])OCC[N+](C)(C)C`, the activity remaining was 128%.
